# This is one part of a sample in which hits are shown more often than they occur.
# Giardia FBPA inh: Giardia lamblia aldolase inhibition; 290,000 tested, 0.71% active; purified Giardia FBPA; A8B2U2; AID 2451; Potency, µM (top dose mostly 59.6 µM), for inactives: at the highest dose activity, negative = inhibition, most hits filed as inhibitors; also: potency is read from the fitted curve at half-maximal effect; % is scaled to controls: 0 for no effect and ±100 for the full control effect; nearly all actives have a fitted effect of over 55% in size
#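 Giardia FBPA (40 nM reagent) was preincubated 10 min at RT with compound (up to 57.5 uM final), then substrate plus GAPDH/TPI/NAD/arsenate coupling system with diaphorase/resazurin was added; resorufin fluorescence (525/598 nm) was read after 20 min.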
# Sm TGR inh: blocks Schistosoma mansoni thioredoxin glutathione reductase; Q962Y6; purified TGR, DTNB reduction, TNB absorbance 405 nm; 360,000 tested, 3% active; Potency, µM (titrated, usually from 114 µM), without a hit: top-dose activity change, negative = inhibition, usual class: inhibitors; AID 485364; also: potency is read from the fitted curve at half-maximal effect; % is scaled to controls: 0 for no effect and ±100 for the full control effect; nearly all actives have a fitted effect of over 60% in size
#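 Kinetic colorimetric format: TGR-catalysed, NADPH-driven DTNB reduction monitored via TNB absorbance. Enzyme dispensed at 20 nM; compound exposure 15 min at room temperature before reaction start.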
# Cycloheximide cs: affects cycloheximide protein synthesis inhibition readout, counter-screen | 300,000 tested, 12% active | max response, % | cell reporter, cycloheximide protein synthesis inhibition counterscreen | AID 2314; in the data active = max response mostly above about 13%, no sharp cut-off; inactive = mostly below about 14%; also: read at 38.3 µM for the half of the compounds with a filed dose; 0% is about no effect
# Shiga inhibitor: blocks Shiga toxin action in Vero cells | inhibition, % at 38.7 µM | 290,000 tested, 9.2% active | Vero cells, Shiga toxin protein synthesis inhibition reporter; in the data active = inhibition mostly above about 28%, no sharp cut-off; inactive = mostly below about 43%; also: 0% is about no effect
# LmPK inh: blocks Leishmania mexicana pyruvate kinase activity | Q27686 | AID 1721 | purified LmPK, Kinase-Glo ATP luminescence, 1 h | Potency, µM (titrated, usually from 57.5 µM), without a hit: at the top dose activity change, negative = inhibition, most hits filed as inhibitors | 290,000 tested, 0.37% active; also: potency is read from the fitted curve at half-maximal effect; % is scaled to controls: 0 for no effect and ±100 for the full control effect
# Target sequence (Q27686 whole entry, looked up): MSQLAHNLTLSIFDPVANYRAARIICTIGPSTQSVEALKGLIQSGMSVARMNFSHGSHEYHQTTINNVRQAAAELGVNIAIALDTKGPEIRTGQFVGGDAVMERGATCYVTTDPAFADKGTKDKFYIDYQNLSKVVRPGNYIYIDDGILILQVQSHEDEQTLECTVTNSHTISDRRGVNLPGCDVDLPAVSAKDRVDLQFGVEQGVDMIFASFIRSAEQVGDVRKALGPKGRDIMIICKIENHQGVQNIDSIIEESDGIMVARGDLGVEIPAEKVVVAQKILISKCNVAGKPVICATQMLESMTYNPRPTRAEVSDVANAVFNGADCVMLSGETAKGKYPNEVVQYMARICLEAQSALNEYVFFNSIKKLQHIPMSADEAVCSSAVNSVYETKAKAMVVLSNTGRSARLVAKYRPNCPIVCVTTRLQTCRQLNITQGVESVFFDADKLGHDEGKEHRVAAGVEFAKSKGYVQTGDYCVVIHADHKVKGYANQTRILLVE
#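 Purified LmPK (0.1 nM) with 0.5 mM PEP and 0.1 mM ADP in imidazole buffer pH 7.2 with MgCl2/KCl, 1 h at room temperature. ATP formed was read by luciferase luminescence and normalized to no-enzyme and uninhibited controls.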
# Tb PYK inh: T. brucei pyruvate kinase inhibition; Q57TT1; TbPYK enzyme, Kinase-Glo Plus ATP luminescence, 45 min; Potency, µM (highest dose often 76.8 µM), inactives show at the top dose activity, negative = inhibition, actives largely listed as inhibitors; 410,000 tested, 0.12% active; also: potency is read from the fitted curve at half-maximal effect; % is scaled to controls: 0 for no effect and ±100 for the full control effect; nearly all actives have a fitted effect of over 50% in size
#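 TbPYK + substrate in 50 mM TEA pH 7.2, 100 mM KCl, 10 mM MgCl2, 0.05% BSA, 0.01% Tween-20; cpd pinned; ADP 130 uM final; 45 min RT; Kinase-Glo Plus 10 min; luminescence endpoint.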
# Starred values were filed as active, the others as inactive; ? = inconclusive; . = not tested or not shown; + = active, no number; [ ] = remark or other dose. Unless noted, calls follow the shape of the dose curve; as a rule, active = well fitted curve in the direction sought with a large enough effect; inconclusive = small, poorly fitted or top-dose-only effect, or another doubt; inactive = no such curve, though single readings can be large; an effect the other way counts as inactive or inconclusive.
SMILES,Giardia FBPA inh,Sm TGR inh,Cycloheximide cs,Shiga inhibitor,LmPK inh,Tb PYK inh
Cc1ccc(OCCn2cnc3sc(C(N)=O)c(C)c3c2=O)cc1,4%,-7%,10,-3,-1%[11.5 µM],.
Cn1/c(=N/N=C/c2ccccn2)sc2ccccc21,-19%,8%,51*,92*,-5%,5%
O=C1C2Cc3c([nH]c4ccccc34)C(c3ccccc3)N2C(=O)C2Cc3c([nH]c4ccccc34)C(c3ccccc3)N12 (configuration not stated),-5%[12.9 µM],.,.,.,.,.
CCc1ccc(C(=O)COC(=O)C(CCSC)NC(=O)c2ccccc2)cc1 (configuration not stated),10%,5%,22*,+,7%,-1%
O=C(c1ccccc1)c1ccc(OCCCCN2CCCCC2)cc1,-26%,-3%,-2,14,-7%,-8%
O=C(Nc1nc(-c2cc(F)ccc2F)cs1)c1cccc(N2C(=O)CCC2=O)c1,.,5%,.,.,.,2%
Cc1ccc(NC(=O)c2cccc(NC(=O)N3CCSc4ncccc43)c2)cc1Cl,.,6%,.,.,.,-12%[15.4 µM]
COc1cc(C(O)c2nc(-c3cccc(F)c3)cs2)ccc1F (configuration not stated),.,.,.,.,.,4%
COc1cc2c(cc1NS(=O)(=O)N1CCCCC1)oc1ccccc12,-7%,-5%,4,-19,5%,-4%
O=C(Nc1ccc(N2CCCCCC2)cc1)c1ccccc1Cl,-6%,1%,34*,53*,0%,4%
CCOc1ccc(CCNC(=O)C2CCCN(S(=O)(=O)N(C)c3ccc(F)cc3)C2)cc1 (configuration not stated),.,-2%,.,.,.,1%
CCc1ccc(-c2cn3nc(-c4ccccc4)cnc3n2)cc1,5%,-31%,25*,64*,-12%,-2%
Clc1cccc(CSc2ccc(-c3cccs3)nn2)c1,.,-3%,.,.,.,4%
CN1CCN(/N=C/c2cccc(Cl)c2Cl)CC1,-1%,2%,29*,41*,-4%,-1%
CCN(CC)S(=O)(=O)c1ccc(Cl)c(C(=O)Oc2cccc(-c3cnc4ccccc4n3)c2)c1,-4%,8%,31*,81*,1%,-1%
CCCCOc1ccc(CC2CCC(=O)NC2=O)cc1 (configuration not stated),-5%,4%[57.1 µM],13*,3,-12%,3%
COc1cccc(-c2cc(C(=O)NCc3cccs3)no2)c1,-2%,-7%,61*,104*,2%,2%
Cc1ccccc1-c1nc(CS(=O)(=O)CC(=O)N(C)C2CCCCC2)c(C)o1,-1%,8.9µM*,-7,-2,-1%,-9%
Cn1nc(-c2ccc(N3CCOCC3)c(NS(=O)(=O)c3ccc(Cl)cc3)c2)c2ccccc2c1=O,-14%,0%,-3,11,-8%,3%
COc1ccc(/C=c2\s/c(=C\C(=O)C(C)(C)C)[nH]c2=O)cc1O,0%,-4%,15*,7,-1%,-4%
CCOC(=S)SCC(=O)Nc1ncc(C)s1,?,12%,39*,68*,2%,-4%
CC(=O)c1ccc(OCc2ccccc2)c(C)c1O,5%[12.9 µM],-7%,29*,32,1%,-1%
CN1C(=O)/C(=C/c2ccc(OCc3ccc(C(=O)O)cc3)c(Cl)c2)NC1=S,?,10%,1,2,-2%,4%
O=C1NCCN(CC2CCN(CCc3ccc(Cl)c(Cl)c3)CC2)C1=O,.,.,.,.,.,3%
CC(=O)OC(C=C(C)C)C/C(C)=C/COc1c2ccoc2cc2oc(=O)ccc12 (configuration not stated),.,.,.,.,.,-1%
SMILES,Giardia FBPA inh,Sm TGR inh,Cycloheximide cs,Shiga inhibitor,LmPK inh,Tb PYK inh
O=C(/C=C/c1ccco1)Nc1ccccc1C(=O)Nc1cccc(C(=O)O)c1,0%,25µM*,-2,-8,8%,-17%
Cn1c(=O)[nH]c(=O)c2c1nc(N1CCNCC1)n2Cc1ccccc1,4%,?,-1,-3,4%,3%
CC(C)(C)c1ccc(C(=O)Nc2ccc(-c3nc4cc(Cl)ccc4o3)cc2)cc1,.,-3%,.,.,.,-10%
Cc1ccc(F)cc1NC(=O)CCc1c(C)nn(-c2ccc(N3CCOCC3)nn2)c1C,.,-3%,.,.,.,-3%
COc1cccc(-c2nnc(-c3ccco3)o2)c1,3%,-9%,60*,+,?,-26%
Cc1ccc(C(=O)N[C@H](C(=O)OCc2nnc(-c3ccccc3)o2)C(C)C)cc1,1%,-3%,26*,24,3%,-4%
COc1ccc2nc3oc(C(=O)N4CCN(c5cccc(Cl)c5)CC4)cc3cc2c1,-24%,3%,5,16,0%,0%

# Assay outcomes deposited in PubChem by National Center for Advancing Translational Sciences (NCATS).
